The full list was thinned out, with hits kept by preference.
ID4 binder – binds human ID4 protein on microarray; P47928; small molecule microarray, Flag-ID4 binding, fluorescence F/B; calls only; 31,000 compounds, 1.2% hits; AID 624137; call rule not given here;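 note: a binder raises fluorescence above local background on the spot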
Target sequence (P47928 whole entry, looked up): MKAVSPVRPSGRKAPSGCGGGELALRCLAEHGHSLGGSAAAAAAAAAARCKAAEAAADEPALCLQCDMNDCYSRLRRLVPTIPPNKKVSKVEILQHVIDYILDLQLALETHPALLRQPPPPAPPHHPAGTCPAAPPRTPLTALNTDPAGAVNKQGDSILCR
STK33 kin inh – human STK33 kinase inhibition | Q9BYT3 | ADP-Glo luminescence, MBP substrate | inhibition, % at 12.5 µM | 27,000 compounds, 0.44% hits | AID 2322; in the data active = inhibition above about 20%
An asterisk follows results filed as active; i = inactive; ? = inconclusive; · = no result shown; + = active, no number.

SMILES	ID4 binder	STK33 kin inh
Nc1cccc(-c2cc3c(Oc4cccc(O)c4)ncnc3[nH]2)c1	·	69*
Cc1ccc(Nc2nc(Oc3ccc(=O)[nH]n3)nc(N3CCOCC3)n2)cc1	+	8
O=c1[nH]c(=S)c2c(n1N1CCOCC1)CCC2	+	·
COc1ccc(NC(=O)NCCc2ccccc2OC)c(OC)c1	i	2
Cc1cccnc1NC(=S)Nc1ccc(S(N)(=O)=O)cc1	i	?
CC(C)(C)NC(=O)N1CCN(c2ccc(C#N)cn2)CC1	·	-1
COc1cc2oc(-c3ccc(O)cc3)cc(=O)c2c(O)c1OC	i	60*
O=c1cc(-c2ccc(O[C@@H]3O[C@H](CO)[C@@H](O)[C@H](O)[C@H]3O)cc2)oc2cc(O)cc(O)c12	i	50*
NCCCCCCNC(=O)[C@@H]1C[C@@H]2C(=O)NCC(=O)N2[C@@H]1c1cccc(OCCO)c1	+	-3
Cc1ccc(S(=O)(=O)NCC(=O)Nc2ccc(Cl)c(C(F)(F)F)c2)cc1	i	4
CCCCC/C=C\C/C=C\C/C=C\CCCCCCC(=O)O	+	·
CC(NS(=O)(=O)c1ccc(Cl)cc1)C(=O)Nc1ccc(Oc2ccccc2)cc1 (centres undefined)	i	2
CC(C)(C)c1ccc(-c2nnc(SCC(=O)Nc3ccccc3)n2-c2ccccc2)cc1	i	4
COc1ccc(OC)c(NC(=O)CNC(=O)c2ccc(C(C)(C)C)cc2)c1	i	-1
c1cc(-c2cnn3cc(-c4ccc(OCCN5CCCCC5)cc4)cnc23)ccn1	+	·
Cc1[nH]c(=O)[nH]c(=O)c1NS(=O)(=O)c1ccc2c(c1)CCCC2	i	1
Cc1ccnc(NC(c2ccc([N+](=O)[O-])cc2)c2ccc3ccc(C)nc3c2O)c1 (centres undefined)	i	5
N#Cc1c(NC(=O)c2cc3nc(-c4ccco4)cc(C(F)(F)F)n3n2)sc2c1CCC2	i	1
Cc1nc2nc[nH]n2c(=O)c1NS(=O)(=O)c1ccc(C2CCCCC2)cc1	i	-2
Cc1c(C(=O)C2C(=O)C(=O)N(Cc3cccnc3)C2c2ccc(F)cc2)cnn1-c1ccccc1 (centres undefined)	i	2
Cc1cc(C)c2oc(-c3ccc(NC(=O)COc4ccc(Br)cc4)cc3O)nc2c1	·	0
COc1c(C2OCC(OC(C)=O)C(OC(C)=O)C2OC(C)=O)c(O)cc2oc(-c3ccc(OC4OC(CO)C(O)C(O)C4O)cc3)cc(=O)c12 (centres undefined)	i	-2
C[C@@H]1CN([C@@H](C)CO)C(=O)c2cccc(N(C)C)c2O[C@H]1CN(C)S(=O)(=O)c1ccc(Cl)cc1	i	·
NC(N)=NS(=O)(=O)c1ccc(NC(=O)OC2CCCC2)cc1	i	·
COc1cc(C2OCC3C(c4cc(OC)c(OC)c(OC)c4)OCC23)cc(OC)c1OC (centres undefined)	i	-2
SMILES	ID4 binder	STK33 kin inh
N#C/C(=C/c1ccc(O)c(O)c1)C(=O)OC/C=C/c1ccccc1	i	-1
COc1ccc(OC)c(CN2CCN(Cc3cccc([N+](=O)[O-])c3)CC2)c1	i	2
c1ccc(CC(Cc2nc3ccccc3[nH]2)c2nc3ccccc3[nH]2)cc1 (centres undefined)	i	-1
COc1ccc(NC(=O)NCc2ccc(C(=O)O)cc2)c(OC)c1	+	-1
CCOC(=O)c1c(NC(=O)CSc2ncn[nH]2)sc2c1CCCC2	i	-3
CC(C)NC(=O)N(C)C[C@@H]1OCCCC[C@@H](C)Oc2ccc(NC(=O)Nc3ccc(C(F)(F)F)cc3)cc2C(=O)N([C@@H](C)CO)C[C@@H]1C	+	·
CC1(C)CC(=O)c2c(O)cc(OCC(=O)c3cccc([N+](=O)[O-])c3)cc2O1	i	4
COc1ccccc1C1=NOC(Cn2c(NCc3ccccc3)nc3c2c(=O)n(C)c(=O)n3C)C1 (centres undefined)	+	3
NCCNc1ccc([N+](=O)[O-])c(NCCO)c1	+	-3
CN(Cc1ccccc1)CC1CC(c2ccccc2)OC(c2ccc(NC(=O)CCCCCCC(=O)O)cc2)O1 (centres undefined)	+	·
COc1cc(/C=C2/SC(=Nc3cc(C)cc(C)c3)NC2=O)cc(Br)c1OC	·	0
C=CCc1c(C)nc(OCC(=O)OCC)c(C#N)c1C	·	1
Cc1ccc(-c2nnc(N3CCN(C(=O)CSc4nc5ccccc5o4)CC3)c3ccccc23)cc1	i	1
O=C(Nc1ccc(S(=O)(=O)N2CCOCC2)cc1)c1cc(-c2ccncc2)nc2c(Cl)cccc12	i	2

Compound activity as filed in PubChem.
